Source: PubChem BioAssay (Tox21)
Results filed as inconclusive are left out. Values without a mark were called inactive. Calls come from the whole dose curve; as a rule, active = well fitted activation curve with a large enough effect in the repeat runs; inconclusive = weak or mixed curves; inactive = flat fitted curve, though single readings scatter.

experiment: A CellTox Green Cytotoxicity Assay to monitor cytotoxicity in HepG2 cells - 40 hour (AID 1224879); conditions: CellTox Green fluorescence; series mostly up to 76.8 µM; cytotoxicity increase: at the top concentration; note: nearly all actives have a fitted effect of over 40% in size
In short: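 Using 1536-well format, dye-containing HepG2 suspension was seeded, allowed 5 h at 37 C/5% CO2, dosed by pintool with compounds, positive and negative controls, and imaged for fluorescence across 40 h.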
% is set by controls: 0 for no effect and ±100 for the full control effect.

Point of comparison: `CC(=O)CC(=O)OC(C)(C)C`, “cytotoxicity increase” value -1.11%. Against it:
- NCC1(Cc2noc(=O)[nH]2)CCCCC1 — lower, -12.2%
- O=Cc1cc2ccccc2o1 — higher, -0.649%
- COC(=O)c1ccccc1C(=O)O — higher, 2.94%
- CCOc1cccc(N)c1 — lower, -2.35%
- COC(=O)c1cccc(Cl)c1 — lower, -2.09%
- CN(C)C(C)(C)CO — lower, -8.2%
- CCCCSCCCC — higher, 3.32%
- COP(=O)(O)OP(=O)(O)OC — lower, -3.11%
- CCCC(=O)OC/C=C(\C)CCC=C(C)C — higher, 14.4%
- CCC(=O)CC — higher, -0.779%
- Cc1c(N)cccc1Cl — lower, -1.66%
- CN(C)CCCCl — lower, -5.7%
- Cc1cc(C)c(C(=O)O)c(C)c1 — higher, 1.13%
- C[C@@H](O)C(=O)O — lower, -6.55%
- Cc1ccc(C(=O)O)cc1[N+](=O)[O-] — higher, 7.44%
- COC(C)(OC)OC — higher, -0.184%
- CC/C(C)=N\O[Si](C)(O/N=C(\C)CC)O/N=C(\C)CC — lower, -6.18%
- OC1OCCOC1O (configuration not stated) — higher, 3.48%
- N#Cc1ccccc1O — lower, -7.22%
- OCC1CCC(CO)CC1 (configuration not stated) — higher, 0.75%
- COc1ccc(CCO)cc1 — lower, -2.28%

Point of comparison: `Cc1c(NC(=O)c2cccnc2)c(=O)n(-c2ccccc2)n1C`, “cytotoxicity increase” value 6.22% [at 35.3 µM]. Against it:
- C[C@]12CCC(=O)C=C1CC[C@H]1[C@@H]3CC[C@](O)(C(=O)CO)[C@@]3(C)C[C@H](O)[C@@]12F — lower, -16.5% [at 35.3 µM]
- OC[C@H]1O[C@@H](O[C@@H]2[C@@H](CO)O[C@](O)(CO)[C@H]2O)[C@H](O)[C@@H](O)[C@H]1O — lower, 1.03% [at 35.3 µM]
- CCN1CCCC1CN (configuration not stated) — lower, 1.16% [at 35.3 µM]
- Cc1cc(-c2ccccc2)nnc1NCCN1CCOCC1 — lower, 1.59% [at 35.3 µM]
- COCCc1ccccn1 — lower, 5.98% [at 35.3 µM]
- O=C(Cn1ccnc1[N+](=O)[O-])NCc1ccccc1 — lower, -8.5% [at 35.3 µM]
- CC(C)C[C@@H]1[C@H](c2ccccc2)OC(=O)N1CCCN1CCCCCC1 — lower, 1.43% [at 35.3 µM]
- CC(C)(C)NC[C@H](O)COc1cccc2c1CCCC2=O — lower, -13.1% [at 35.3 µM]
- CC1(C)O[C@H]2CC(=O)OC[C@]23[C@H]2CC[C@@]4(C)[C@H](c5ccoc5)OC(=O)[C@H]5O[C@]54[C@]2(C)C(=O)C[C@@H]13 — lower, 1.47% [at 35.3 µM]
- CO/N=C(/C(=O)N[C@@H]1C(=O)N2C(C(=O)[O-])=C(C[n+]3ccn4ncccc43)CS[C@H]12)c1nsc(N)n1 — lower, -18.4% [at 35.3 µM]
- CC1=C(C(=O)O)N2C(=O)[C@@H](NC(=O)[C@H](N)c3ccccc3)[C@H]2SC1 — lower, 3.09% [at 35.3 µM]

Point of comparison: `CCOC(CN1CCN(CC(C)C(=O)c2ccccc2)CC1)c1ccccc1` (configuration not stated), cytotoxicity increase -19.9% [at 15.8 µM]. Against it:
- N[C@@H](CSCCCO)C(=O)O — higher, -14.5% [at 15.8 µM]

For `CCn1cc(C(=O)O)c(=O)c2cnc(N3CCCC3)nc21`, the cytotoxicity increase was 2.25% [at 6.97 µM].
